# “And” between values parts separate entries of the source, which are not always exact repeats. Identical values can stand only once. Records with an inconclusive call do not appear. The source made the active and inactive calls. Rule for the calls: active = hit-call score of the fitted dose curve at least 0.9, where 1 is the maximum; inconclusive = response in the unintended direction; inactive = score below 0.9.
# Assays:
# [1] = ACEA_ER_AUC_viability: ACEA Biosciences xCELLigence Real-Time Cell Analysis on Estrogen Receptor Agonism for Viability (AID 2283782);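 note: hit means loss of impedance signal meaning reduced cell growth or viability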
# How it was run: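 Continuous-exposure impedance cell analysis uses T-47D cells in charcoal-stripped serum, eight 1:4 dilutions topping at 100 uM final, biological duplicate. Area under the growth curve at 80 h is fitted against DMSO baseline.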
# AR (gene 367) [2] = biological target: AR (gene 367) (UniProt P10275); test: ACEA_AR_antagonist_80hr: ACEA Biosciences xCELLigence Real-Time Cell Analysis on Androgen Receptor Antagonism for Proliferation (AID 2283787);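 note: 22Rv1 human prostate cancer cells with growth followed by electrical impedance; hits lower the impedance growth signal relative to DMSO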
# AR (gene 367), sequence (P10275 whole entry, looked up): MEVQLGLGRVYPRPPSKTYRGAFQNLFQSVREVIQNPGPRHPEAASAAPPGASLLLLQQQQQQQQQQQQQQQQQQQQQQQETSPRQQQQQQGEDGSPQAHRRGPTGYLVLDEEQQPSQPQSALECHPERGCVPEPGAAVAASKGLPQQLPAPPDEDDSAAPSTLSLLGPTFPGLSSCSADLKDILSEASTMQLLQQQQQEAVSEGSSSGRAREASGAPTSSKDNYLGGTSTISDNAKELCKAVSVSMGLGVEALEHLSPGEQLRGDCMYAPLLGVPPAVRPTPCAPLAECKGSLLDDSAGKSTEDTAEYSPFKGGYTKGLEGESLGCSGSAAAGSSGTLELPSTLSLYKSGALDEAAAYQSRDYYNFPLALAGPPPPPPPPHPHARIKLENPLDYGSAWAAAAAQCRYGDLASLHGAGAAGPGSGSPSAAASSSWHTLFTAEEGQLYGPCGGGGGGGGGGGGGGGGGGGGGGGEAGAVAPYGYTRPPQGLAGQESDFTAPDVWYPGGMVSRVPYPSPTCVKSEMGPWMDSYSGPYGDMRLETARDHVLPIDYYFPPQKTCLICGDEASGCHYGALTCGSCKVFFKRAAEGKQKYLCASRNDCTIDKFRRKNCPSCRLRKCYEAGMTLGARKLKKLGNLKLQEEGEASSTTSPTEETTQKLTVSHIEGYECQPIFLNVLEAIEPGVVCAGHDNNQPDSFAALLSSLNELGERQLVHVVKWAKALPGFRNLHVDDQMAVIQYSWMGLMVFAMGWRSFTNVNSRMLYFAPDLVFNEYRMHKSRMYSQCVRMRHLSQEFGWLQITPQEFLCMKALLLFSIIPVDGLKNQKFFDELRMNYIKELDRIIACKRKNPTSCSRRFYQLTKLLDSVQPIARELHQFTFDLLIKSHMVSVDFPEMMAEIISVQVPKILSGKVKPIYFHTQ
# How it was run: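 Using 22Rv1 cells held in assay medium, we dosed compounds (100 uM maximum final, 1:4 serial, eight points, 0.5% DMSO at top) and recorded cell-electrode impedance; the 80 hr timepoint was analyzed against DMSO.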
# AR (gene 367) [3] = biological target: AR (gene 367) (UniProt P10275); test: ACEA_AR_agonist_80hr: ACEA Biosciences xCELLigence Real-Time Cell Analysis on Androgen Receptor Agonism for Proliferation (AID 2283783);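 note: hits increase impedance growth signal above DMSO baseline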
# How it was run: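 Real-time cell-growth kinetics were recorded by electrode impedance in 22Rv1 cells exposed to test chemicals up to 100 uM final; the 80 h timepoint served as the readout, fitted upward relative to DMSO controls, in biological duplicate.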
# [4] = STM_H9_NormalizedViability: Cytotoxicity Assessment at 120 hours in the Stemina devTOX quickPredict H9 human embryonic stem cell (hESC)-based Assay (AID 2283784)
# How it was run: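 CellTiter-Fluor RFU, background-subtracted, expressed relative to 0.1% DMSO neutral control by plate. Pluripotent H9 cells; treatment with daily re-dosing. Plates carried 1uM methotrexate (positive) and 5 nM methotrexate (negative) references.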
smiles,measurement,setting,value
OCCC(F)(F)C(F)(F)C(F)(F)C(F)(F)C(F)(F)C(F)(F)C(F)(F)C(F)(F)F,outcome,[1],inactive
same,outcome,AR (gene 367) [2],inactive
CCCCCCCCCCCCc1ccccc1S(=O)(=O)O,AC50,[1],83.7 µM (active)
same,outcome,AR (gene 367) [3],inactive
same,outcome,[4],inactive
same,AC50,AR (gene 367) [2],72.9 µM (active)
CN1CCN(c2ccccc2/C=C2\SCCN(c3ccc(Cl)c(Cl)c3)C2=O)CC1,AC50,[1],50 µM (active)
same,outcome,[4],inactive
N#C[C@@H]1CC(F)(F)CN1C(=O)CNC1CC2CCC(C1)N2c1ncccn1 (stereo not given in full),outcome,AR (gene 367) [3],inactive
same,outcome,[4],inactive
same,outcome,AR (gene 367) [2],inactive
CCCCCCC(=O)O,outcome,[1],inactive
CN1CCC[C@H]1c1cccnc1,outcome,[1],inactive
same,outcome,[4],inactive
Oc1cc2ccccc2c2ccccc12,AC50,[1],4.66 µM (active)
same,outcome,AR (gene 367) [3],inactive
same,AC50,AR (gene 367) [2],8.26 µM (active)
C#C[C@]1(O)CC[C@H]2[C@@H]3CCC4=CC(=O)CC[C@@H]4[C@H]3CC[C@@]21C,AC50,[4],82 µM (active)
CCC(=C(c1ccc(O)cc1)c1ccc(OCCN(C)C)cc1)c1ccccc1,AC50,[1],5.17 µM (active) and 6.37 µM (active) and 12.9 µM (active)
same,AC50,AR (gene 367) [2],7.6 µM (active)
NC(=O)N1C(=O)C(C(=O)c2cc(Cl)cs2)c2cc(F)c(Cl)cc21 (stereo not given),AC50,[1],87.5 µM (active)
same,outcome,AR (gene 367) [2],inactive
CCc1ccc(CCOc2ccc(CC3SC(=O)NC3=O)cc2)nc1 (stereo not given),outcome,[1],inactive
same,AC50,[4],55.8 µM (active)
O=C(/C=C/c1ccc(O)cc1)CC(=O)/C=C/c1ccc(O)cc1,outcome,[1],inactive
same,outcome,AR (gene 367) [3],inactive
same,AC50,AR (gene 367) [2],29.9 µM (active)
CCN(CC)CCNc1ccc(CNC=O)c2sc3ccc(OC)cc3c(=O)c12,AC50,[1],83.2 µM (active)
same,AC50,[4],8.22 µM (active)
O=c1c(-c2ccc(O)cc2)coc2cc(O)ccc12,outcome,AR (gene 367) [3],inactive
same,outcome,AR (gene 367) [2],inactive
CCCCC[C@H](O)CC(=O)CCc1ccc(O)c(OC)c1,outcome,[1],inactive
same,outcome,AR (gene 367) [3],inactive
Nc1cccc2c(N)cccc12,outcome,[1],inactive
same,AC50,AR (gene 367) [3],0.115 µM (active)
same,outcome,[4],inactive
same,AC50,AR (gene 367) [2],77.8 µM (active)
c1ccc2c(c1)ccc1ccccc12,outcome,[1],inactive
same,AC50,[4],79.9 µM (active)
same,AC50,AR (gene 367) [2],50 µM (active)
O=C(O)c1ccccc1C(c1ccc(O)cc1)c1ccc(O)cc1,outcome,[1],inactive
same,outcome,AR (gene 367) [2],inactive
C[C@@H]1C[C@H]2[C@@H]3CCC4=CC(=O)C=C[C@]4(C)[C@@]3(F)[C@@H](O)C[C@]2(C)[C@@]1(O)C(=O)COP(=O)(O)O,outcome,[1],inactive
same,AC50,[4],15.2 µM (active)
OC1CCC(C2CCCCC2)CC1 (stereo not given),AC50,[1],83 µM (active) and 84.8 µM (active) and 86.7 µM (active)

# Source: PubChem BioAssay (EPA / NIEHS)
